Results as given in PubChem BioAssay AID1851 (National Center for Advancing Translational Sciences (NCATS), 2009).
Values joined by “and” are separate entries in the source; they are usually repeats but may differ in a detail not shown here. Equal values may be shown once. Screen size: about 16,000 compounds; about 2,600 (16%) were called active. About 20% were inconclusive and are not listed. A selection follows. Values without a mark were called inactive. The call rests on the fitted dose curve; in most records, active means well fitted curve in the direction sought with a large enough effect; inconclusive means small, poorly fitted or top-dose-only effect, or effect the other way; inactive means no such curve, though single readings can be large or run the other way.

These compounds were tested against Cytochrome P450 2D6 (Homo sapiens) (UniProt P10635) (assay: Cytochrome panel assay with activity outcomes). Conditions: recombinant CYP, pro-luciferin dealkylation, luminescence, p450-cyp2d6; series mostly up to 57.1 µM; activity, negative = inhibition: at the top concentration.
Cytochrome P450 2D6 (Homo sapiens), sequence (P10635 whole entry, looked up): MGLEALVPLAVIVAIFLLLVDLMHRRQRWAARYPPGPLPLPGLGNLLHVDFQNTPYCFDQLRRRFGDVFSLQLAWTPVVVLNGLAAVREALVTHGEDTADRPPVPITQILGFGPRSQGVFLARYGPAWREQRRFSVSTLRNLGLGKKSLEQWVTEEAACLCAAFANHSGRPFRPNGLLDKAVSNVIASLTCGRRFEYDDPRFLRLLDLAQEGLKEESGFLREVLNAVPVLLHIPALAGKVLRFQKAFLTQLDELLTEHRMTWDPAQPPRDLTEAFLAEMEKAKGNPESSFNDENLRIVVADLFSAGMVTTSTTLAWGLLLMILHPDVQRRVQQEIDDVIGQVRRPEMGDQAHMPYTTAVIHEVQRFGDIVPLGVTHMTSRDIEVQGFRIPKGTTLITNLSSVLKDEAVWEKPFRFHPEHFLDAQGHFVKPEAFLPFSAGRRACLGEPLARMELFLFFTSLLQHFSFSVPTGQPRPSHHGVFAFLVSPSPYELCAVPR
On the % scale 0 is the no-effect control and ±100 the full control effect.

Point of comparison: `CCOC(=O)N1CCN(c2nc(-c3cccs3)cc(C(F)(F)F)n2)CC1`, “activity, negative = inhibition” value -26.9%. Against it:
- Cc1ccc(C)c(-c2cc(C(=O)Nc3nccs3)c3ccccc3n2)c1 — higher, -20.1%
- CCCCNC(=O)NC1C(NC(=O)NCCCC)N(C)C(=O)N1C (stereo not given) — higher, -4.61%
- CC(=O)N1CC(=O)N(OCc2ccccc2)C1c1ccc(Cl)cc1Cl (stereo not given) — higher, 0.615%
- CCn1c(SCC(=O)OC)nc2sc3c(c2c1=O)CCC3 — higher, -18.7%
- COC(=O)c1cccc(C(=O)Nc2ccc(C)cc2)n1 — higher, -7.78%
- N#CCCn1c(=O)c(-c2cccc(C#N)c2)nc2cnc(Oc3cccc(Cl)c3)nc21 — higher, -19.3%
- CC(=O)SCC[N+](C)(C)C — higher, -1.14%
- CC(C)NC(=O)N1CCC2(CC1)CCN(C(=O)c1ccncc1)CC2 — higher, -3.15%
- CC(C)CN1CCCC2(CCN(C(=O)c3cnccn3)CC2)C1 — higher, -14.4%
- CN1CCC2(CC1)CCN(C(=O)c1ccncc1)CC2 — higher, -9.34%
- O=C(c1cnccn1)N1CCC2(CC1)CCN(c1ncccn1)CC2 — higher, -11.6%
- COC(=O)[C@@]1(Cc2ccc(OC)cc2)[C@H]2c3cc(C(=O)N4CCCC4)n(Cc4ccc(Cl)c(C(F)(F)F)c4)c3C[C@H]2CN1C(=O)c1ccccc1 — higher, -5.8%
- COc1cc(NC(=S)NC(=O)c2c(OC)cccc2OC)ccc1NC(=O)c1cccs1 — higher, -8.39%
- CCOC(=O)N1CCN(C(=O)CNS(=O)(=O)c2cccs2)CC1 — higher, -18.3%
- c1ccc(Oc2cc(-c3ccccc3)ncn2)cc1 — higher, 19.9%
- O=c1c(-c2ccc(F)cc2)nc2cnc(Nc3ccccc3)nc2n1Cc1cccs1 — higher, 8.67%
- Cc1ccc(S(=O)(=O)N(CC(=O)N/N=C/c2ccc(F)cc2)c2cccc3cccnc23)cc1 — higher, -8.45%
- CCCOc1ccc(-c2nc(N)n[nH]2)cc1 — higher, -9.35%
- CCCOc1ccc(C(=O)NNC(=S)NC(=O)CC)cc1 — higher, -9.37%
- O=C(Nc1cccc(F)c1)N1CC[C@@]2(CCCN(C(=O)c3cnccn3)C2)C1 — higher, -0.771%
- CC(C)(C)NC(=O)C(=O)N/N=C/c1ccc(Br)cc1 — higher, -2.47%
- Nc1nc(-c2ccccc2)cc(-c2ccccc2O)n1 — higher, 1.69%
- COc1cccc(Cn2c(=O)c(-c3ccc(Cl)cc3)nc3cnc(OC)nc32)c1 — higher, -8.08%
- Cc1ccccc1NC(=S)NC(=O)c1cc(-c2ccccc2)nc2ccccc12 — higher, -15.6%
- COC(=O)CCC(=O)NNC(=O)CCCOc1ccc(Cl)cc1Cl — higher, -7.11%
- CC(C)(C)C(=O)NNC(=O)CCCOc1ccc(Cl)cc1Cl — higher, -11.2%
- Cc1ncc([N+](=O)[O-])n1CC(=O)NCc1ccccc1 — higher, 5.23%
- COc1ccc(NC(=O)C23CC4CC(C2)CC(n2cnc(Br)n2)(C4)C3)c(C)c1 — higher, 24.7%
- O=S(=O)(c1cccc(-c2nnc(-c3ccc(Br)cc3)o2)c1)N1CCCCCC1 — higher, -13.3%
- Cc1ccc(S(=O)(=O)n2ccc(-c3cccc(OCc4c(F)cccc4Cl)c3)n2)cc1 — higher, 17.8%

With `COc1ccc2[nH]cc(CCNc3ccnc(-c4ccc5c(c4)OCO5)n3)c2c1` the AC50 was 7.94 µM (active).
In the case of `CC(C)CN1CCC2(CC1)CCN(C(=O)c1ccncc1)CC2`, the AC50 is reported as 3.98 µM (active).
For `CC(C)CN1CCC2(CC1)CCN(C(=O)c1cnccn1)CC2`, the AC50 was 10 µM (active).
For `CCOC(=O)N1CCN(C(=O)CNCc2cccs2)CC1`, the AC50 was 3.98 µM (active).
For `Clc1ccc(C(c2nnnn2C2CCCC2)N2CCN(Cc3ccncc3)CC2)cc1` (stereo not given), the AC50 was 1.26 µM (active).
With `c1coc(CN2CCN(C(c3cccs3)c3nnnn3C3CCCC3)CC2)c1` (stereo not given) the AC50 was 1.26 µM (active).
With `Cc1ccc(C(c2nnnn2C2CCCC2)N2CCN3CCCC3C2)cc1` (stereo not given) the AC50 was 0.447 µM (active).
`CCCOc1ccc(OCCNC2CCCC2)cc1` was tested, and the AC50 was 1.26 µM (active).
For `c1ccc(CCN2CCN=C2Cc2ccccc2)cc1`, the AC50 was 0.126 µM (active).
In the case of `C#CCN(C)CCCOc1ccc(Cl)cc1Cl`, the AC50 is reported as 2 µM (active) and 398 nM (active).
With `O=C(NC1CCCCC1)C12CC3CC(C1)CC(n1cncn1)(C3)C2` the AC50 was 11.2 µM (active).

Point of comparison: `CO[C@H]1COC(=O)[C@@H](C)COC(=O)[C@@H](Cc2ccccc2)NC(=O)C/C=C\[C@H]1C`, activity, negative = inhibition 0.386% [at 11.4 µM]. Against it:
- O=[N+]([O-])c1ccc([C@@H](Nc2ccccc2)c2ccc3cccnc3c2O)cc1 — lower, -2.01% [at 11.4 µM]
- O=c1n(-c2ccccc2)c(=O)n2n1CC[C@H]1/C(=N\OCc3ccccc3)[C@H]3O[C@@H]3[C@@H](O)[C@@H]12 — higher, 10.4% [at 11.4 µM]
- CC(C)N(CC(=O)O)CC(=O)O — higher, 12.3% [at 11.4 µM]
- C[C@H](c1ccccc1)N1C(=O)[C@H]2[C@@H]3[C@H](O)[C@H](O)CC(=O)[C@H]3CC[C@H]2C1=O — higher, 4.75% [at 11.4 µM]
- COc1ccc(C(=O)N/N=C2/C(=O)c3c(C)cc(C)cc3CC2(C)C)cc1 — lower, -4.67% [at 11.4 µM]

With `C=C1c2cccc(O)c2C(O)=C2C(=O)[C@@]3(O)C(O)=C(C(N)=O)C(=O)[C@@H](N(C)C)[C@@H]3[C@@H](O)[C@H]12` the “activity, negative = inhibition” value was 1.57% [at 25.6 µM].

For `CON(C)C(=O)c1nnc2c3ccccc3n(S(=O)(=O)c3ccc(C)cc3)c2n1`, the activity, negative = inhibition was -3.04% [at 11.4 µM] and -5.32% [at 11.4 µM].
